Sampled rows, rich in hits. Any-hit rate of the full collection: about 12%.
G9a block – inhibitors of human histone lysine methyltransferase G9a | Potency, µM (highest dose often 102 µM), most hits filed as inhibitors | Q96KQ7 | 350,000 compounds, 8.8% hits | AID 504332 | G9a H3K9 monomethylation, AlphaScreen, 2 h; also: nearly all actives have a fitted effect of over 75% in size
Target sequence (Q96KQ7 913-1193 limits assumed): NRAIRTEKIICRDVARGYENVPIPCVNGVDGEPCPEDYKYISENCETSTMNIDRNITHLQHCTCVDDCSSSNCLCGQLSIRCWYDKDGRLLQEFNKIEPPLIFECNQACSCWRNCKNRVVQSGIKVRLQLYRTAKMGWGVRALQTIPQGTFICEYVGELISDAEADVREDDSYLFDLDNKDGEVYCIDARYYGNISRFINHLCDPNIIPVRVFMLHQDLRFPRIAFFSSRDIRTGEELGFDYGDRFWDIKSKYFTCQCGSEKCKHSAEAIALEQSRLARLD
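Enzyme 20 nM + cpd, 15 min RT; add b-H3K9 pep 500 nM / SAM 20 uM; 2 h RT; anti-H3K9me1 Ab 0.5 ug/mL + SA donor / anti-rabbit acceptor beads 20 ug/mL each, 10 min; AlphaScreen read.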
Sfp inh – Sfp phosphopantetheinyl transferase inhibition. Q9F4F7. Potency, µM, actives largely listed as inhibitors. 310,000 compounds, 3.5% hits. Biochemical Sfp PPTase activity, qHTS;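 also: the enzyme is Sfp with the accession as filed and its product quenches rhodamine fluorescence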
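Step 1, compound plus 15 nM Sfp-PPTase, 15 min, room temperature. Step 2, add rhodamine-CoA (5 uM) and BHQ-2-YbbR (12.5 uM). Step 3, read 525/598 nm fluorescence at 0 and 30 min.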
L3MBTL1 inh – inhibitors of human L3MBTL1 | AlphaScreen L3MBTL1–H3K9me1 peptide binding | Potency, µM (titrated, usually from 57.1 µM), actives largely listed as inhibitors | 230,000 compounds, 0.66% hits; also: nearly all actives have a fitted effect of over 60% in size
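First, the protein-peptide complex forms for 30 min at room temperature (L3MBTL1 50 nM, biotinylated H3K9me1 peptide 75 nM). Next, compounds are pin-transferred and incubated 30 min. Finally, AlphaScreen beads are added and read after 30 min.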
HP1b binding inh – blocks HP1-beta chromodomain binding to methylated histone tails. AlphaScreen HP1-beta / biotin-H3K9me3 peptide binding. Potency, µM (titrated, usually from 114 µM), actives largely listed as inhibitors. 390,000 compounds, 0.56% hits; also: nearly all actives have a fitted effect of over 70% in size
Target sequence (P83916 whole entry, looked up): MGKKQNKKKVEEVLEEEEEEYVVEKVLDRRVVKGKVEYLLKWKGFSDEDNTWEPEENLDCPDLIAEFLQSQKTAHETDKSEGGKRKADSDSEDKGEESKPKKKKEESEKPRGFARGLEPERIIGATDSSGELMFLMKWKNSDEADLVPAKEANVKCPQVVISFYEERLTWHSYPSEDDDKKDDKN
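AlphaScreen: HP1-beta (50 nM) preformed 30 min with biotin-H3(1-18)K9me3 peptide (50 nM) in PBS pH 7.4, 0.01% Tween-20. Compound added for 30 min at RT, then streptavidin donor/nickel chelate acceptor beads (10 ug/mL) for 30 min.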
JMJD2A Tudor inh – JMJD2A Tudor domain (human) inhibition | O75164 | AlphaScreen JMJD2A-Tudor / H3K4me3 peptide binding | Potency, µM (series often up to 114 µM), usual class: inhibitors | 390,000 compounds, 4.4% hits | AID 504339; also: nearly all actives have a fitted effect of over 50% in size
BAZ2B inh – blocks human BAZ2B | Q9UIF8 | AlphaScreen BAZ2B-H3K14Ac peptide displacement | Potency, µM (top dose mostly 114 µM), hits mostly inhibitors | 360,000 compounds, 4.4% hits | AID 504333; also: nearly all actives have a fitted effect of over 60% in size
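BAZ2B 50 nM plus b-H3(5-23)K14Ac 50 nM, PBS pH 7.4/0.01% Tween-20, 30 min RT; compound added (max 110 uM), 30 min RT; streptavidin donor/Ni-chelate acceptor beads 10 ug/mL final, 20 min dark; AlphaScreen read.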
A number is an active result; n = inactive; u = inconclusive; x = no result shown; [ ] = dose if it differs, or a comment. Calls follow the shape of the dose curve; as a rule, active = well fitted curve in the direction sought with a large enough effect; inconclusive = small, poorly fitted or top-dose-only effect, or another doubt; inactive = no such curve, though single readings can be large; an effect the other way counts as inactive or inconclusive.

SMILES	G9a block	Sfp inh	L3MBTL1 inh	HP1b binding inh	JMJD2A Tudor inh	BAZ2B inh
O=c1[nH]cc(-c2ccc(Br)cc2)n1Cc1ccccc1	11µM	n	x	n	n	u
Cc1ccc(-n2c(=O)c3sc4ccccc4c3n(CC(=O)NC3CCCC3)c2=O)cc1C	n	x	x	n	n	n
O=C1/C(=C/c2ccccc2)CCCc2ccccc21	n	n	n	n	100µM	n
CC1=C/C(=C/N(C)c2ccccc2)C(=O)S1	u	28µM	n	u	u	u
COC(=O)[C@@]1(C)CCC[C@@]2(C)c3ccc(O)c(C(C)C)c3CCC21 (stereo partly drawn)	n[2.33 µM]	n	x	x	x	x
COCc1cc(=O)[nH]c(/N=C(\N)Nc2cccc(Cl)c2)n1	18µM	u	n	n	n[11.4 µM]	n
Cc1ccccc1Nc1c(-c2ccc(N3CCOCC3)cc2)nc2ccc(Br)cn12	7.08µM	x	x	u	u	u
O=C1Nc2ccc(S(=O)(=O)Nc3ccccc3O)c3cccc1c23	13µM	x	x	n	n	n
CCNc1nc(SCCOc2ccc(Br)cc2)nc(N(C)C)n1	n	n	n	n	n	n
CCOC(=O)c1c(C)c(C(=O)NCc2ccco2)c(C)n1Cc1ccccc1	u	n	n	n	35µM	u
COc1ccc(/C=C(/C(=O)c2cccs2)N2C=CC=CC2=C(C#N)C#N)cc1	8.9µM	3.5µM	n	n	u	n
CC(c1n[nH]c(=S)n1-c1ccc(Cl)cc1)N(C)C (stereo not drawn)	8.9µM	n	n	n	7.9µM	n
S=C(Nc1cccc(Cl)c1Cl)Nn1cnnc1	3.98µM	35.5µM	n	u	u	u
CCNC(=O)Nc1cc(S(=O)(=O)Nc2ccc(OC)cc2)ccc1N1CCOCC1	n[2.33 µM]	x	n	n	n	n
COC(=O)c1ccc(C(NC(=O)c2ccccc2)[C@]2(C)C[C@H]2C2CCCCC2)cc1 (stereo partly drawn)	x	n	x	x	x	x
COc1ccc(Cn2c(C(=O)O)c(CNCc3ccc(OC)cc3OC)c3ccc(C)cc32)cc1	n	x	x	n	n	n
C#Cc1ccc([C@@H]2C=C(C(=O)OCC=C)O[C@H](OCCCCO)C2)cc1	u	n	n	n	n	50µM
Cc1cc(-c2nnco2)c(C)n1-c1ccc(F)cc1	n	n	n	n	u	n
O=C(CNS(=O)(=O)c1ccc(C(=O)N2CCCCC2)cc1)N1CCCCC1	n[12.7 µM]	n	x	n	56.2µM	n
O=C(CSc1nc2c(c(=O)n1-c1ccc(F)cc1)SCC2)Nc1ccc2c(c1)OCO2	x	x	x	n	n	x
COc1cc2c(cc1OC)/C(=C/C(=O)c1cccc([N+](=O)[O-])c1)NCC2	n	n	x	u	u	n
COc1ccc2[nH]c(=S)[nH]c2c1	4.5µM	n	n	n	56µM	n
CC1CCN(c2ccc(/C=N\Nc3nncn3N)cc2[N+](=O)[O-])CC1	u	79µM	n	n	u	u
Cc1cccc(OCCCCCN2CCOCC2)c1	n	n	n	n	n	n
O=C(c1cccc(F)c1)N1CCC2(CC1)CCN(c1ccncc1)CC2	n[12.7 µM]	n	x	x	x	x
O=C1N(Cc2cccc(Cl)c2)C[C@@H]2C[C@@H](c3cccn3-c3cccnc3)N3CCC[C@@]123	50µM	n	n	n	u	u
COc1ccc(NC(=O)C/C(C)=N/NC(=O)c2cnccn2)c(OC)c1	n	u	x	n	n	n
O=[N+]([O-])c1ccc(N2CCN(Cc3ccc(Br)o3)CC2)cc1	u	n	n	u	22.4µM	79.4µM
Cn1c(=O)n(C)c2cc([N+](=O)[O-])c(N3CCN(C(=O)c4cccc(F)c4)CC3)cc21	u	n	n	n	n	50µM

High-throughput results as filed in PubChem.
